Measurements reported in PubChem BioAssay AID1159580 (chemical genetic matrix, 2015).
About 2,000 (36%) of roughly 5,500 compounds were called active. Another 18% or so got no clear call; they are omitted. Cut-off read from the data, not from the text of the source: active = normalized growth mostly below about 0.91 (no sharp cut-off); inconclusive = no clear call, values can overlap the other calls; inactive = mostly above about 0.92. The list shows a part of the results.

Assay: chemical genetic growth profiling, strain panel (AID 1159580);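 note: tested at 20 µM; growth read once vehicle control cultures reached saturation at 30 °C; 1 = growth at the plate median or of vehicle wells; lower values mean less growth of the strain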
Conditions: S. cerevisiae deletion strains, growth OD

Measured: normalized growth

C1CCN2CC3CC(CN4CCCCC34)C2C1 (centres undefined)
inactive: locus YAL013W, strain DEP1, hits give low values 1.01 | locus YAL021C, strain ccr4, hits give low values 1 | locus YAL026C, strain drs2, hits give low values 1.03 | locus YAL030W, strain snc1, hits give low values 1.01 | locus YBL061C, strain skt5, hits give low values 1.02 | locus YBR009C, strain hhf1, hits give low values 1.02 | locus YBR021W, strain FUR4, hits give low values 1 | locus YBR023C, strain chs3, hits give low values 1.02 | locus YBR171W, strain sec66, hits give low values 1.03 | locus YBR229C, strain ROT2, hits give low values 1.01 | locus YBR231C, strain swc5, hits give low values 1.01 | locus YBR279W, strain paf1, hits give low values 1.02 | locus YCL011C, strain gbp2, hits give low values 1.02 | locus YCL016C, strain dcc1, hits give low values 1.02 | locus YCL029C, strain bik1, hits give low values 1.01 | locus YCL061C, strain MRC1, hits give low values 1.02 | locus YCL069W, strain vba3, hits give low values 1.03 | locus YCR088W, strain abp1, hits give low values 1.03 | locus YDL005C, strain med2, hits give low values 1.03 | locus YDL035C, strain GPR1, hits give low values 1.01 | locus YDL040C, strain nat1, hits give low values 1.01 | locus YDL074C, strain BRE1, hits give low values 1.01 | locus YDL101C, strain DUN1, hits give low values 0.997 | locus YDL134C, strain PPH21, hits give low values 1 | locus YDL185W, strain tfp1, hits give low values 1.01 | locus YDL192W, strain arf1, hits give low values 1.01 | locus YDR001C, strain nth1, hits give low values 1.02 | locus YDR069C, strain doa4, hits give low values 1.03 | locus YDR101C, strain arx1, hits give low values 1.01 | locus YDR137W, strain rgp1, hits give low values 1.02 | locus YDR150W, strain NUM1, hits give low values 1.01 | locus YDR159W, strain sac3, hits give low values 1.03 | locus YDR162C, strain NBP2, hits give low values 0.993 | locus YDR195W, strain ref2 0.99 | locus YDR297W, strain sur2, hits give low values 1.01 | locus YDR334W, strain swr1, hits give low values 1.03 | locus YDR335W, strain msn5, hits give low values 1.04 | locus YDR388W, hits give low values 1 | locus YDR392W, strain spt3, hits give low values 0.929 | locus YDR502C, strain sam2, hits give low values 0.974 | locus YEL003W, strain gim4, hits give low values 1.03 | locus YEL037C, strain rad23, hits give low values 1.02 | locus YEL061C, strain CIN8 (second series), hits give low values 1.03 | locus YEL061C, strain CIN8, hits give low values 1.01 | locus YER015W, strain faa2, hits give low values 1.01 | locus YER016W, strain bim1, hits give low values 1.03 | locus YER110C, hits give low values 1.02 | locus YER111C, strain swi4, hits give low values 1.02 | locus YER155C, strain BEM2 (second series), hits give low values 1.05 | locus YER155C, strain BEM2, hits give low values 1.01 | locus YER167W, strain BCK2, hits give low values 1.01 | locus YFR010W, strain ubp6, hits give low values 1.02 | locus YGL078C, strain dbp3, hits give low values 0.983 | locus YGL167C, strain pmr1, hits give low values 1.02 | locus YGL173C, strain kem1, hits give low values 1.03 | locus YGL227W, strain vid30, hits give low values 1.02 | locus YGL240W, strain doc1, hits give low values 1.03 | locus YGL248W, strain PDE1, hits give low values 0.998 | locus YGL253W, strain hxk2, hits give low values 1.02 | locus YGR078C, strain PAC10, hits give low values 1 | locus YGR229C, strain SMI1, hits give low values 1.01 | locus YHR013C, strain ard1, hits give low values 1.01 | locus YHR027C, strain rpn1, hits give low values 1.01 | locus YHR030C, strain SLT2, hits give low values 1.01 | locus YHR079C, strain IRE1 (second series), hits give low values 0.999 | locus YHR094C, strain hxt1, hits give low values 1.01 | locus YHR129C, strain ARP1, hits give low values 1 | locus YHR142W, strain chs7, hits give low values 1 | locus YHR200W, strain rpn10, hits give low values 1 | locus YIL066C, strain RNR3, hits give low values 1.02 | locus YIL073C, strain SPO22, hits give low values 1.07 | locus YIL125W, strain kgd1, hits give low values 1 | locus YIR030C, strain dcg1, hits give low values 1.01 | locus YJL092W, strain hpr5, hits give low values 1.03 | locus YJL095W, strain BCK1 (second series), hits give low values 1.02 | locus YJL095W, strain BCK1, hits give low values 0.995 | locus YJL115W, strain asf1, hits give low values 1.03 | locus YJL129C, strain trk1, hits give low values 1.02 | locus YJL134W, strain LCB3, hits give low values 1.01 | locus YJL154C, strain vps35, hits give low values 1.02 | locus YJL164C, strain tpk1, hits give low values 1.01 | locus YJL166W, strain qcr8, hits give low values 1.02 | locus YJL168C, strain set2, hits give low values 1.01 | locus YJL187C, strain SWE1 (second series), hits give low values 1.01 | locus YJL187C, strain SWE1, hits give low values 1.02
active: locus YDR318W, strain mcm21, hits give low values 0.654 | locus YGL086W, strain mad1, hits give low values 0.901 | locus YGR135W, strain pre9, hits give low values 0.838 | locus YGR252W, strain gcn5, hits give low values 0.732
